Assay outcomes as filed in PubChem.
The list is not random: actives were taken first. Their share in the collection is about 8%.
Lassa entry inh: inhibitors of Lassa virus binding or cell entry | Lassa virus pseudotype entry inhibition, cell reporter | Potency, µM (highest dose often 37.9 µM), inactives show at the highest dose activity change, negative = inhibition, usual class: inhibitors | hit rate 1.2% among 300,000; calls by dose curve; tested in HEK293 cells; note: potency is the fitted concentration of half-maximal effect; % is set by controls: 0 for no effect and ±100 for the full control effect; nearly all actives have a fitted effect of over 50% in size
HCV inh: inhibitors of hepatitis C virus infection | AID 651820 | Huh7.5.1 HCVcc-Cre infection, luciferase reporter, 44 h | Potency, µM (series often up to 41.8 µM), for inactives: at the top dose activity change, negative = inhibition, actives largely listed as inhibitors | hit rate 3.4% among 340,000; active = well fitted inhibition curve with a large enough effect; inconclusive = small, poorly fitted or top-dose-only effect, or another doubt; inactive = no such curve, though single readings can be large or run the other way; note: potency is the fitted concentration of half-maximal effect; % is set by controls: 0 for no effect and ±100 for the full control effect
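Antiviral activity was scored by luciferase reporter output from cells infected with HCVcc-Cre (~0.5 moi) in presence of compound, 44 h infection period, cells seeded 1,000/well 4 h prior.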
HCMV antiviral: blocks human cytomegalovirus replication; HFF cells, HCMV-luciferase reporter, 72 h; stronger effect = lower value; activity change, negative = inhibition, % at 57.5 µM; hit rate 4.5% among 410,000; AID 1259415; in the data active = activity change below about -60%; inconclusive = no clear call, values can overlap the other calls; inactive = above about -39%; note: % is set by controls: 0 for no effect and ±100 for the full control effect
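Inhibition of viral replication was scored as loss of reporter luminescence in HFFs infected with HCMV-luciferase (MOI 1 PFU/cell) for 72 h; compounds tested at 2 doses, normalized to buffer and Salinomycin controls.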
SARS PLP yeast: blocks SARS-CoV papain-like protease in a yeast assay; S. cerevisiae expressing SARS-CoV PLpro, growth rescue; Potency, µM (top dose mostly 32.9 µM), without a hit: top-dose activity, positive = growth rescue, most hits filed as activators; hit rate 0.19% among 330,000; AID 485353; calls by dose curve; note: potency is the fitted concentration of half-maximal effect; 0% is about no effect; nearly all actives have a fitted effect of over 55% in size
FMDV inh: foot and mouth disease virus antiviral activity. FMDV antiviral cell-based qHTS. Potency, µM (top dose mostly 57.9 µM), without a hit: at the highest dose activity change, negative = inhibition, most hits filed as inhibitors. hit rate 1.2% among 410,000. AID 1159524; calls by dose curve; tested in HEK293T cells; note: read-out not given here; potency is the fitted concentration of half-maximal effect; % is set by controls: 0 for no effect and ±100 for the full control effect; nearly all actives have a fitted effect of over 45% in size
MARV entry inh: blocks Marburg virus binding to or entry into cells. Marburg virus pseudotyped entry inhibition, cell reporter. hit rate 1.8% among 300,000. Potency, µM (doses to about 37.8 µM), for the others: at the highest dose activity change, negative = inhibition, actives largely listed as inhibitors. AID 540276; calls by dose curve; tested in HEK293 cells; note: potency is the fitted concentration of half-maximal effect; % is set by controls: 0 for no effect and ±100 for the full control effect
Starred values were filed as active, the others as inactive; ? = inconclusive; · = no result given; [ ] = dose if it differs, or a comment.

SMILES	Lassa entry inh	HCV inh	HCMV antiviral	SARS PLP yeast	FMDV inh	MARV entry inh
C(=N\Nc1ncnc2sc3c(c12)CCC3)/c1cccs1	·	·	-102*	-21%	·	-7%
CCCN(CCC)S(=O)(=O)c1ccc(C(=O)N2CCC(=O)c3ccccc32)cc1	?	-12%	-60*	3%	-26%	-24%
Cc1cc(NC(=O)c2cccc(S(=O)(=O)N3c4ccccc4CC3C)c2)no1 (stereo not given)	·	?	10	4%	-22%	·
Cc1nc(Nc2ccccc2)sc1C(=O)Nc1ccccc1	?	?	17	-3%	24%	?
CC(c1ccon1)N(C)C(=O)c1cnn(-c2ncc3c(n2)-c2ccccc2CC3)c1C1CC1 (stereo not given)	·	·	·	·	25%	·
N#CC1=C(N)OC2=C(CC/C2=C\c2ccccc2Cl)C1c1ccccc1Cl (stereo not given)	·	?	?	3%	-28%	0%
COc1ccc2c3c(n(C)c2c1)[C@@H](CO)N(C(C)=O)CC31CN(Cc2nccs2)C1	·	·	5	·	·	·
CC1=NC(=O)C(N=Nc2cccc(C(=O)O)c2)N1c1ccccc1 (stereo not given)	2.3µM*	18%	96	-3%	8.9µM*	2.6µM*
Clc1ccc(OCc2nc3ccccc3[nH]2)cc1	?	11µM*	37	-15%	6%	?
CCOC(=O)/C=c1\s/c(=C\c2c(OC)ccc3ccccc23)c(=O)n1CC(=O)NCC1CCCO1 (stereo not given)	?	?	-95*	-11%	-5%	?
CC1CN(CC(=O)NCCc2ccncc2)Cc2ccccc2O1 (stereo not given)	·	·	·	·	-3%	·
N#Cc1ccc(C(=O)N2CCC3CC2c2cc(-c4ccc(F)cc4)ccc23)cc1 (stereo not given)	·	35µM*	10	·	0%	·
Cc1ccc2scc(N3CCN(c4ccccc4)CC3)c(=O)c2c1	16%[46.1 µM]	·	14	·	0%	·
O=C(NCc1ccccc1)C1Cc2c(-c3cccc(F)c3)ccnc2O1 (stereo not given)	·	·	-69*	·	-6%	·
COc1ccc(C)cc1S(=O)(=O)Nc1cccc(-c2ccc(N3CCC(C)CC3)nn2)c1	29%[46.1 µM]	·	29	·	20%	·
CCOC(=O)c1ccc(NC(=O)CSc2nc3ccccc3c(=O)n2CCNC(C)=O)cc1	-9%[46.1 µM]	·	4	·	-9%	·
CN(C)c1cc[n+](CC(=O)N2c3ccccc3Sc3ccccc32)cc1	-19%	-23%	-84*	0%	-21%	-19%
O=c1cc(-c2cccc(O)c2)oc2ccc(O)cc12	·	·	·	·	36%	·
Cc1cc(-c2ccccc2)nc2cc(C(=O)Nc3cc(C(F)(F)F)ccc3Cl)nn12	-1%[46.1 µM]	·	-30	·	-16%	·
c1cncc(-c2cc(-n3ccnc3)ncn2)c1	·	·	·	·	-10%	·
CCN(Cc1ccccc1)S(=O)(=O)c1ccc2c(c1)CC(C)N2C(=O)C1CCC1 (stereo not given)	2.8µM*	·	-35	·	-20%	·
Cc1ccc(CNC(=O)Cn2c(=O)n(Cc3ccc(F)cc3)c(=O)c3sc4ccccc4c32)cc1	-15%[46.1 µM]	·	-65*	·	0%	1%[46.1 µM]
CCc1ccc(NC(=O)CCn2c(-c3ccc(OC)cc3)cc(C(C)=O)c2C)cc1	-9%[46.1 µM]	·	0	·	-24%	·
COc1ccc(-c2ccc(C(=O)NCC3Cc4cccc(-c5nc(C)cnc5C)c4O3)o2)cc1 (stereo not given)	·	·	·	·	-15%	·
Cc1ccc(S(=O)(=O)N2CCC(=O)N(C(COCc3ccc(Cl)c(Cl)c3)Cc3ccccc3)CC2)cc1 (stereo not given)	-4%	9%	·	-4%	-21%	-19%
SMILES	Lassa entry inh	HCV inh	HCMV antiviral	SARS PLP yeast	FMDV inh	MARV entry inh
COc1cc([C@H]2NC(=O)C[C@@H]2C(=O)O)ccc1OC(C)C	·	·	-13	·	·	·
CCOc1cc(CNc2ccc(N3CCCCC3)cc2)cc(Br)c1OCC(=O)NC(C)(C)C	-13%	?	-4	-28%	32µM*	-30%
CC(C)(C)N1C(=O)[C@@H]2[C@H]3[C@H](O)[C@H](O)CC(=NOCc4ccccc4)[C@H]3CC[C@H]2C1=O	·	·	·	·	·	-9%[14.2 µM]
COc1ccc(N(CCCN2C(=O)c3cccc4cccc(c34)C2=O)C(=O)c2cccc(OC)c2)cc1	?	11µM*	-12	-12%	-7%	?
O=C(Nc1ccc(Oc2ncccn2)cc1)c1ccco1	8%	7%	48	-2%	14%	9%
Cc1cc(NC2=CC(=O)C(=O)c3ccccc32)no1	?	?	-102*	·	?	?
Oc1ccccc1N=Cc1sc2ccccc2c1Cl	-28%	-26%	-76*	-57%	8%	?
COc1ccc(C(CC(=O)N2CCCC2)c2c(OC)cc(OC)c3c(-c4ccccc4)cc(=O)oc23)cc1 (stereo not given)	·	?	49	-2%	67%	·
O=C(Nc1ccc(S(=O)(=O)N2CCc3ccccc32)cc1)c1ccc2c(c1)OCO2	27%[14.3 µM]	?	-85*	3%	-23%	-27%
Cc1ccc(-c2nc3scc(CCNS(=O)(=O)c4ccc(C)c(C)c4)n3n2)cc1	-2%[46.1 µM]	·	-30	·	30%	·
O=C(NC1CCCC1)c1cc(COc2ccc3ncccc3c2)on1	·	3.5µM*	·	1%	?	·
COc1ccc(C(CCN(Cc2ccc(OC)c(OC)c2)C(C)=O)c2ccccc2)cc1 (stereo not given)	·	0%	-29	12%	?	4%
CC(C)N1CCC1(C)C(=O)Nc1cccc2ccccc12 (stereo not given)	·	·	13	·	22µM*	·
COc1ccc(C2/C=C\CN(C(=O)OCC3c4ccccc4-c4ccccc43)CC(=O)N2Cc2cccc(F)c2)cc1 (stereo not given)	·	10µM*	-12	-10%	-26%	·
CCn1ccc2c(OCC(=O)Nc3ccccc3C(F)(F)F)cccc2c1=O	?	·	-27	·	32µM*	·
Clc1cccc(Cl)c1CON/C=N/c1ncnc2sccc12	?	11µM*	?	-1%	?	?
COc1cc(/C=N/NC(=O)c2cc(-c3ccccc3OC(C)C)nc3ccccc23)ccc1O	5.8µM*	-12%	-21	-2%	?	4.6µM*
COc1ccc([N+](=O)[O-])cc1NC(=S)Nc1ccccc1	9%	4%	44	-3%	-24%	5%
O=C1/C(=C\c2ccc(Cl)c(Cl)c2)CN(C(=O)CCN2CCOCC2)C/C1=C/c1ccc(Cl)c(Cl)c1	?	?	-102*	·	3.2µM*	?
COc1cccc(C2CNC3(CCCC(C)C3)c3[nH]c4ccccc4c32)c1OC (stereo not given)	·	-29%	-65*	1%	-25%	·
CCN(Cc1ccncc1)Cc1ccc2c(c1)CN(C(=O)c1cccc3c(C)c(C)[nH]c13)CCO2	·	·	·	·	5%	·
